Bioassay records as filed in PubChem BioAssay.
sPLA2-III inh = human group III sPLA2 inhibitors, primary screen, biochemical, QFRET, BODIPY PC-A2 liposome substrate | Group 3 secretory phospholipase A2 (Homo sapiens), Q9NZ20 | QFRET BODIPY PC-A2 liposome hydrolysis, fluorescence | inhibition, % at 12.2 µM | 370,000 tested, 0.56% active | AID 743126, 2013;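 active = inhibition above mean plus 3 SD of compounds lying within the high and low control bounds, cut at about 19% in these data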
UBC13 inh = UBC13 polyubiquitin chain formation inhibitors, primary screen, biochemical, TR-FRET, uHTS; AID 485273, 2010; 330,000 tested, 0.47% active; Ubiquitin-conjugating enzyme E2 N (Homo sapiens), P61088; inhibition, % at 20 µM; in the data active = inhibition above about 45%, passing the limit was not always enough
Target sequence (P61088 whole entry, looked up): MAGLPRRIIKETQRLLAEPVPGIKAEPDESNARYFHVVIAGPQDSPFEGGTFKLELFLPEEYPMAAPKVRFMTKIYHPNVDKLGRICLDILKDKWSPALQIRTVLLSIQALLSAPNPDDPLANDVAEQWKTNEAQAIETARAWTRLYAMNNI
UBC9 SUMO inh = inhibitors of in vitro SUMOylation cascade, primary screen, biochemical, HTRF, uHTS; SUMO-conjugating enzyme UBC9 (Homo sapiens), P63279; HTRF SUMOylation assay, SAE1/SAE2 + UBC9; inhibition, % at 35 µM; 290,000 tested, 0.36% active; AID 2006, 2009; in the data active = inhibition above about 50%, passing the limit was not always enough
Target sequence (P63279 whole entry, looked up): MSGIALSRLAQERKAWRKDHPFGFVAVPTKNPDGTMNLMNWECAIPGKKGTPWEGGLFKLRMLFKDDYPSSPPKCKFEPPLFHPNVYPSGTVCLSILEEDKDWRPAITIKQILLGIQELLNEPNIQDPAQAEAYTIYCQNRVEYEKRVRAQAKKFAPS
NR3A LBD binder = binders of NR3A ligand-binding domain, primary screen, biophysical, differential scanning fluorimetry, uHTS; Tm shift relative to glycine control, % at 25 µM; AID 1259313, 2017; NR3A LBD differential scanning fluorimetry, Tm shift; 0% = protein alone, 100% = glycine-bound protein; 340,000 tested, 2.5% active; Glutamate receptor ionotropic, NMDA 3A (GRIN3A) ligand-binding domain;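 active = melting temperature shift of at least 10% of the positive control shift, at one fixed dose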
Of the large screens only hits and unclear results are named; the others gave an inactive call. A selection: hits, their analogues and other compounds. The true share with any hit is near 3.3%.

N#CCCCSc1nnc(Cc2ccc3c(c2)OCO3)o1	NR3A LBD binder 12
CCOC(=O)c1nn(-c2ccc(Cl)cc2)c2nnc(Cc3ccc(C)cc3)c(=O)n12	NR3A LBD binder 13.4
CCOC(=O)C(Cc1ccccc1)P(=O)(OCC)OCC (configuration not stated)	none (no result: UBC13 inh, UBC9 SUMO inh, NR3A LBD binder)
CN(C)CC(c1ccc(O)cc1)C1(O)CCCCC1 (configuration not stated)	none (no result: UBC13 inh, UBC9 SUMO inh, NR3A LBD binder)
O=C(N/N=C/C(Br)=C\c1ccccc1)c1ccc2nc[nH]c2c1	NR3A LBD binder 15
O=[N+]([O-])c1ccc(N=Nc2ccc(O)c3ccccc23)cc1	NR3A LBD binder 19.8 (no result: sPLA2-III inh, UBC13 inh, UBC9 SUMO inh)
N#Cc1ccc(S(=O)(=O)N2CCc3[nH]c4ccc(F)cc4c3C2)cc1	NR3A LBD binder 11
O=C(CCCCC(=O)Nc1c(I)cc(I)c(C(=O)O)c1I)Nc1c(I)cc(I)c(C(=O)O)c1I	none (no result: UBC9 SUMO inh)
CCC(CC)C(=O)Nc1cccc(C(=O)Nc2ccc(S(=O)(=O)Nc3ccc(C)cc3)cc2)c1	NR3A LBD binder 19
COc1ccc(C2CC(c3ccccc3)=NN2C(=S)Nc2ccccc2)cc1 (configuration not stated)	none
CC1=NN(c2ccc(Cl)cc2)C(=O)C1C(c1ccccc1O)c1c(C)[nH]n(-c2ccc(Cl)cc2)c1=O (configuration not stated)	NR3A LBD binder 255 (no result: sPLA2-III inh)
Nc1nc2nonc2nc1N1CCCCC1	NR3A LBD binder 15
CCCC1CCC2(CC1)CCC2OC(=S)Nc1ccc(N(C)C)cc1 (configuration not stated)	none (no result: UBC13 inh, UBC9 SUMO inh, NR3A LBD binder)
COc1cc(-c2n[nH]c(=S)n2-c2ccccc2C(F)(F)F)cc(OC)c1OC	none
O=C(c1cncc(Br)c1)N1CCc2ccccc2C1	NR3A LBD binder 15
CC(C)CNC(=O)COC(=O)c1c2c(nc3ccccc13)/C(=C\c1cccs1)CC2	none (no result: UBC13 inh, UBC9 SUMO inh)
CCCNC(=O)c1ccc2c(=O)n(Cc3ccco3)c(=S)[nH]c2c1	UBC9 SUMO inh 64
CCCN1CCS(=O)(=O)N(Cc2cn(Cc3ccc(C)cc3)nn2)C(C(=O)OC)C1 (configuration not stated)	none (no result: UBC13 inh, UBC9 SUMO inh, NR3A LBD binder)
CNc1oc(-c2ccc(OCc3ccccc3)cc2)nc1C#N	NR3A LBD binder 33
CCC(C(=O)Nc1ccccc1N1CCCC1)c1cccc(C)c1 (configuration not stated)	none (no result: UBC13 inh, UBC9 SUMO inh, NR3A LBD binder)
O=C(/C=C1\SC(=O)N(CC(=O)Nc2ccc(Cl)cc2)C1=O)Nc1ccc(F)cc1	NR3A LBD binder 36.0
COc1ccc(NC(=S)NC(NC(C)=O)C(Cl)(Cl)Cl)c([N+](=O)[O-])c1 (configuration not stated)	none
COC(=O)C1CN(CCO)CCS(=O)(=O)N1Cc1cn(Cc2ccccc2Br)nn1 (configuration not stated)	none (no result: UBC13 inh, UBC9 SUMO inh, NR3A LBD binder)
C=CC[n+]1c(-c2ccc(OC)c(OC)c2)csc1NNC(=O)Nc1ccccc1	none
Cc1ccc(OCCn2c(CCNC(=O)C3CCCCCC3)nc3ccccc32)cc1	none (no result: UBC13 inh, UBC9 SUMO inh, NR3A LBD binder)
O=C(OC12CCCN(C1)/C(=C/c1ccccc1)C2)c1ccc(Cl)cc1 (configuration not stated)	none (no result: UBC13 inh, UBC9 SUMO inh, NR3A LBD binder)
O=[N+]([O-])c1ccc(NN=Cc2cccc3ccccc23)cc1	NR3A LBD binder 34 (no result: UBC13 inh, UBC9 SUMO inh)
CCOC(=O)c1cnc2ccc(C)cc2c1Sc1ccccc1	none
CNC(=O)c1ccc(NC(=O)/C=C/c2cccc(F)c2)cc1	NR3A LBD binder 14
COc1cc(CNc2nc3c(C)cc(C)cc3s2)ccc1O	none
CC1CCc2c(sc(Nc3nc4c(F)cccc4s3)c2C(N)=O)C1 (configuration not stated)	NR3A LBD binder 12
O=C(CCc1ccc(S(=O)(=O)NCCc2ccccc2)cc1)Nc1ccc2c(c1)OCO2	none
CC(/C=C1\SC(=O)N(CC(=O)Nc2ccc(O)cc2)C1=O)=C\c1ccccc1	NR3A LBD binder 10.2
Cc1ccc(-c2cc(-c3cccc(F)c3)n[nH]2)c(O)c1	NR3A LBD binder 17
Cc1ccccc1CN[C@@H]1CC[C@@]23CCCN2C(=O)CCC[C@H]3C1	none (no result: UBC13 inh, UBC9 SUMO inh, NR3A LBD binder)
O=C(O)c1ccccc1C(=O)Nc1nc(-c2ccc3ccccc3c2)cs1	none
CSc1nnc(Cc2ccc3c(c2)OCO3)o1	none
S=c1[nH]nc(-c2ccccc2)n1/N=C/c1cccs1	none (no result: sPLA2-III inh)
CCN(CC)CCNC(Cc1ccccc1)c1cccc(OC)c1 (configuration not stated)	NR3A LBD binder 13 (no result: UBC13 inh, UBC9 SUMO inh)
COc1cc(NC(=O)Nc2cccc([N+](=O)[O-])c2)cc(OC)c1	NR3A LBD binder 29
Cc1c(C(=O)NC(=S)Nc2ccc(NC(=O)c3cccs3)cc2)cccc1[N+](=O)[O-]	NR3A LBD binder 11 (no result: UBC9 SUMO inh)
Nc1ccccc1SCC(=O)Nc1nc(-c2ccccc2)cs1	NR3A LBD binder 11
O=C(Nc1ccc(NC(=S)NC(=O)c2cccs2)cc1)c1ccco1	NR3A LBD binder 13
COC(=O)[C@@]12CCCCC3=C1N(CCC3)C(=O)[C@H]2CC(=O)N1CCCC1	none (no result: UBC13 inh, UBC9 SUMO inh, NR3A LBD binder)
Oc1ccc(-c2cc(-c3ccc(O)cc3)nc(-c3ccccc3)n2)cc1	NR3A LBD binder 29
CCN(CC)c1c2c(nc3ncnn13)CCCC2	none (no result: UBC13 inh, UBC9 SUMO inh, NR3A LBD binder)
COc1ccc(C(=O)NNC(=O)c2ccccn2)cc1	none
C=C(O[C@H]1[C@H](O)CC=C(C(=O)O)[C@@H]1O)C(=O)O	none (no result: UBC13 inh, UBC9 SUMO inh, NR3A LBD binder)
O=c1cc(-c2ccc(O)c(O)c2)oc2ccc3ccccc3c12	NR3A LBD binder 24.9 (no result: UBC9 SUMO inh)
Cc1cc2nc(-c3ccc(SCC(=O)Nc4ccc(S(=O)(=O)N5CCCC5)cc4)nc3)[nH]c2cc1C	NR3A LBD binder 21
COc1ccc(NC(=O)NC[C@@H]2CC[C@@H](Cc3ccc(-c4ccccc4)cc3)O2)cc1	NR3A LBD binder 11 (no result: UBC13 inh, UBC9 SUMO inh)
O=C(O)c1ccccc1-c1ccc(C=c2sc3nc4cc(Br)cnc4n3c2=O)o1	none (no result: UBC13 inh, UBC9 SUMO inh, NR3A LBD binder)
Cn1c(=O)c2c(ncn2CC(O)CNc2ccc(Br)cc2)n(C)c1=O (configuration not stated)	NR3A LBD binder 22.9
CC(=O)Nc1cccc(OCc2cccc([N+](=O)[O-])c2)c1	NR3A LBD binder 17 (no result: UBC13 inh, UBC9 SUMO inh)
O=C(NCCCc1ccccc1)[C@H](Cc1c[nH]c2ccccc12)NC1(C(=O)NCCc2c[nH]c3ccccc23)CCC1	none (no result: UBC13 inh, UBC9 SUMO inh, NR3A LBD binder)
Cc1nc2c(-c3ccc(F)cc3)cnn2c(N)c1-c1ccc(F)cc1	none
O=C(Nc1ccccc1)OCCOc1ccccc1	none
CCCc1nc2ccccc2c(C(=O)O)c1CC	none
O=S(=O)(NCC(c1ccc2c(c1)OCO2)N1CCOCC1)c1ccc(Br)cc1 (configuration not stated)	none (no result: UBC9 SUMO inh)
COc1cc(/C=C2\SC(=Nc3ccc(O)cc3)NC2=O)cc(OC)c1O	NR3A LBD binder 12.6
Cc1cccc(C(=O)N2CCCC(N3CCN(c4cccc(Cl)c4)CC3)C2)n1 (configuration not stated)	NR3A LBD binder 13
CCOC(=O)[C@]12CCCC3=C1N(CCC3)C(=O)[C@@H](CC(=O)NCc1cccc(C(F)(F)F)c1)C2	none (no result: UBC13 inh, UBC9 SUMO inh, NR3A LBD binder)
